Our source for the Potency and activity change, positive = activation values is PubChem BioAssay (Tox21).

Test [1] is described as follows: qHTS assay to identify small molecule agonists of H2AX - cell viability counter screen (AID 1224847; calls by dose curve; note: nearly all actives have a fitted effect of over 30% in size; note: potency is the fitted concentration of half-maximal effect). In a few lines: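 After overnight plating of 1000 CHO-K1 cells per well, a 15-concentration compound series was applied for 3 hr at 37C. Luminescence from CellTiter-Glo, read following 30 min at room temperature, reflected cell viability.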
(In general: Quantitative high-throughput screening tests each substance at several concentrations.)

A short description of test [2]: qHTS assay to identify small molecule antagonists of the estrogen related receptor (ERR) signaling pathway from Tox21 library (AID 1224848). Note: nearly all actives have a fitted effect of over 50% in size. Note: potency is the fitted concentration of half-maximal effect. The method, boiled down:
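Compounds dissolved in DMSO are pin-transferred onto ERR reporter cells (2,000 per well) that have settled for 6 h at 37 C. Plates then incubate 18 h at 37 C before ONE-Glo luciferase reagent and a luminescence read 30 min later.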

Test [3] in a line: qHTS assay to identify small molecule agonists of the estrogen related receptor (ERR) signaling pathway from Tox21 library (AID 1224849; calls by dose curve; note: nearly all actives have a fitted effect of over 15% in size). As to conditions: ERR reporter cell line, ONE-Glo luciferase, 18 h; at 92.4 µM (top of the series) unless noted. The method, boiled down:
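Luminescent agonist read-out (One-Glo, 30-minute room-temperature incubation) following 18-hour compound treatment at 37 C of the ERR cell line, which had been plated 6 hours before dosing.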

Test [4] in a line: qHTS RealTime-Glo MT Cell Viability Assay in HepG2 cells - 24 hour (AID 1224867). Note: nearly all actives have a fitted effect of over 50% in size. Note: potency is the fitted concentration of half-maximal effect. In a few lines: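 Cell number in HepG2 cultures estimated from NanoLuc luminescence generated by metabolic reduction of a prosubstrate by living cells. The homogeneous, nonlytic format allowed repeated reads at 0, 8, 16, 24, 32 and 40 h of compound exposure.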
The nature of test [5]: A CellTox Green Cytotoxicity Assay to monitor cytotoxicity in HEK293 cells - 0 hour (AID 1224869). Note: nearly all actives have a fitted effect of over 50% in size. The method, boiled down:
(§1)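 Fluorescence from a DNA-binding dye excluded by viable cells was measured repeatedly in the same HEK293 wells (600 cells/well) during continuous compound exposure at 37 C. Each assay gives one read point: 0, 8, 16, 24, 32 or 40 h.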

Test [6] can be described thus: qHTS RealTime-Glo MT Cell Viability Assay in HepG2 cells - 8 hour (AID 1224873). Note: nearly all actives have a fitted effect of over 55% in size. Note: potency is the fitted concentration of half-maximal effect. The method, boiled down: (§2)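 HepG2 cells (600/well) mixed with RealTime-Glo MT reagent, settled 5 h at 37 C/5% CO2 before compound addition. Nonlytic NanoLuc luminescence from viable-cell prosubstrate reduction read repeatedly during 40 h treatment at 37 C.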
Test [7] is described as follows: qHTS RealTime-Glo MT Cell Viability Assay in HEK293 cells - 32 hour (AID 1224868). Note: nearly all actives have a fitted effect of over 50% in size. Note: potency is the fitted concentration of half-maximal effect. The method, boiled down: (§3)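 Homogeneous bioluminescent viability format in HEK293 cells (600 cells/well). Following 5 h at 37 C/5% CO2, 23 nL compound was pintooled; the signal was measured repeatedly during 40 h incubation.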
Test [8] is described as follows: qHTS RealTime-Glo MT Cell Viability Assay in HepG2 cells - 40 hour (AID 1224870). Note: nearly all actives have a fitted effect of over 50% in size. Note: potency is the fitted concentration of half-maximal effect. In a few lines:
as §2

The nature of test [9]: A CellTox Green Cytotoxicity Assay to monitor cytotoxicity in HEK293 cells - 40 hour (AID 1224871). Note: nearly all actives have a fitted effect of over 45% in size. Note: potency is the fitted concentration of half-maximal effect. The method, boiled down: as §1
A short description of test [10]: qHTS RealTime-Glo MT Cell Viability Assay in HEK293 cells - 16 hour (AID 1224872). Note: nearly all actives have a fitted effect of over 50% in size. Note: potency is the fitted concentration of half-maximal effect. The method, boiled down: as §3

A number with no mark means an inactive call. Inconclusive results are not listed. Activity calls are given as the source filed them. Unless noted, calls come from the whole dose curve; as a rule, active = well fitted curve in the direction sought with a large enough effect in the repeat runs; inconclusive = weak or mixed curves; inactive = no such curve, though single readings can be large; an effect the other way counts as inactive or inconclusive.
% is set by controls: 0 for no effect and ±100 for the full control effect.

Regarding `CC(C)(C)C1=CC(=O)C(C(C)(C)C)=CC1=O`, the Potency result in [1], in test [2], in test [4], in test [5] and in [6] was “inactive” each time. Also, in test [3], the activity change, positive = activation was -2.14% [at 42.5 µM].

Turning to `Cc1ccc2n[nH]nc2c1`, the Potency entry in [1], in test [2], in [4], in test [7], in test [5] and in test [8] was “inactive” throughout. Further, the Potency result in test [9], in test [10] and in [6] was “inactive” each time. Moreover, the activity change, positive = activation in test [3] is 4.26%.

Take `CC(C)(C)c1cc(CCC(=O)OCCSCCOC(=O)CCc2cc(C(C)(C)C)c(O)c(C(C)(C)C)c2)cc(C(C)(C)C)c1O`: the Potency entry in [1], in test [2], in test [4], in test [7], in test [5] and in test [9] was “inactive” throughout. Moreover, the Potency entry in test [10] is “inactive”. The activity change, positive = activation in test [3] is -3.83% [at 42.5 µM].

On to `Nc1cc([N+](=O)[O-])ccc1Cl`, for which the Potency result in test [1], in test [2], in test [4], in test [7], in [5] and in test [8] was “inactive” in each case. In addition, the Potency result in test [9], in test [10] and in [6] was “inactive” throughout. In addition, the activity change, positive = activation in test [3] is 1.59%.

For the molecule `C=C1CC[C@H]2O[C@]2(C)CC[C@@H]2[C@@H]1CC2(C)C`, the Potency entry in test [1], in test [2], in [4], in test [5], in test [8] and in [6] was “inactive” throughout. For the same molecule, the activity change, positive = activation in [3] was 2.38%.

Regarding `CC(C)C(=O)C(C)C`, the Potency entry in [1], in test [2], in [4], in [7], in [5] and in [8] was “inactive” each time. In addition, the Potency entry in test [9], in test [10] and in [6] was “inactive” each time. The activity change, positive = activation in test [3] is 1.37%.

Take `[Cl][Sc]([Cl])[Cl]`: the Potency result in [1], in test [2], in test [4], in test [7], in test [5] and in test [8] was “inactive” throughout. Moreover, the Potency result in test [10] and in test [6] was “inactive” each time. Besides, the activity change, positive = activation in test [3] is 0.963%.

For `C[C@H]1O[C@@H](O[C@H]2CC[C@@]3(C)[C@H](CC[C@@H]4[C@@H]3C[C@@H](O)[C@]3(C)[C@@H](C5=CC(=O)OC5)CC[C@]43O)C2)C[C@H](O)[C@@H]1O[C@H]1C[C@H](O)[C@H](O[C@H]2C[C@H](O)[C@H](O[C@@H]3O[C@H](CO)[C@@H](O)[C@H](O)[C@H]3O)[C@@H](C)O2)[C@@H](C)O1`, the Potency entry in [1], in test [4], in test [5], in test [8], in [9] and in test [6] was “inactive” in each case. Moreover, the values for the Potency in test [2] and in test [7] were 0.376 µM (active) and 0.239 µM (active), respectively. Besides, the activity change, positive = activation in [3] was -54.9% [at 42.5 µM].

For `CCCCCc1ccc(O)cc1`, the Potency is 89.8 µM (active) in test [1] and 34.7 µM (active) in test [9]. Also, the Potency result in test [2], in [4], in test [5], in [8] and in [6] was “inactive” throughout. Moreover, in test [3], the activity change, positive = activation was 1.58%.

Regarding `Oc1ccc2c(c1)CCC2`, the Potency result in [1], in [2], in [4], in test [7], in test [5] and in test [8] was “inactive” in each case. Further, the Potency entry in test [10] and in test [6] was “inactive” throughout. The activity change, positive = activation in [3] was 7.55%.

As for `COc1cc(OC)nc(NC(=O)NS(=O)(=O)Nc2ccccc2C(=O)N(C)C)n1`, the Potency entry in [1], in test [2], in test [4], in test [7], in [5] and in test [8] was “inactive” each time. Also, the Potency entry in test [9], in test [10] and in test [6] was “inactive” throughout. For the same molecule, the activity change, positive = activation in [3] was -7.75%.

Regarding `O=C1CCC(=O)N1`, the Potency entry in test [1], in test [2], in test [4], in [5], in test [8] and in [9] was “inactive” each time. Further, in [6], the Potency result is “inactive”. Also, the activity change, positive = activation in [3] is 0.296%.

Take `O=C(CCCCCCCCc1cccnc1)N1CCC(C=C(c2ccccc2)c2ccccc2)CC1`: the Potency in test [1] was 50.5 µM (active); in test [2], 21.7 µM (active); in test [7], 21.9 µM (active); in test [10], 21.9 µM (active); in [6] it was 49 µM (active). Also, the activity change, positive = activation in test [3] was -69.2%. Moreover, the Potency entry in [5] is “inactive”.

For the molecule `CC/C(=C(/c1ccc(O)cc1)c1ccc(OCCN(C)C)cc1)c1ccccc1`, the Potency is 41.9 µM (active) in [1]; 18 µM (active) in test [2]; 18.2 µM (active) in test [4]; 9.11 µM (active) in test [7]; 12.9 µM (active) in test [8]; 20.4 µM (active) in test [9]. Also, the Potency in [10] is 12.9 µM (active); in [6], 28.8 µM (active). Further, the activity change, positive = activation in test [3] is -77.3% [at 42.5 µM]. The Potency result in test [5] is “inactive”.

Regarding `CN(C)CCOc1ccc(/C(=C(/CCCl)c2ccccc2)c2ccccc2)cc1`, the Potency in test [1] is 94.3 µM (active); in test [2] it was 51 µM (active); in test [4] it was 40.9 µM (active); in test [7], 36.4 µM (active); in test [8], 40.9 µM (active); in test [10], 36.4 µM (active). Moreover, the Potency in [6] was 36.4 µM (active). Further, the activity change, positive = activation in [3] is -52.6%. The Potency entry in test [5] was “inactive”.

Consider `COC(=O)c1ccc([N+](=O)[O-])cc1`, for which the Potency entry in [1], in [2], in [4], in test [7], in test [5] and in test [8] was “inactive” in each case. Moreover, the Potency entry in test [9], in [10] and in test [6] was “inactive” each time. In addition, the activity change, positive = activation in test [3] is 1.35%.

As for `CN1CCN(c2ccccc2/C=C2\SCCN(c3ccc(Cl)c(Cl)c3)C2=O)CC1`, the Potency is 50.5 µM (active) in [1]; 24.3 µM (active) in [2]; 38.9 µM (active) in test [4]; 12.3 µM (active) in test [7]; 21.9 µM (active) in test [8]; 43.6 µM (active) in test [9]. The Potency in [10] is 12.3 µM (active); in [6], 49 µM (active). The activity change, positive = activation in test [3] is -79.7%. The Potency entry in [5] is “inactive”.

On to `Nc1ccc(F)c([N+](=O)[O-])c1`, for which the Potency result in test [1], in test [4], in test [7], in test [5], in test [8] and in [9] was “inactive” each time. Also, the Potency entry in [10] and in test [6] was “inactive” throughout. The Potency in test [2] is 34.4 µM (active). For the same molecule, in [3], the activity change, positive = activation was -30.4%.

On to `CCOC(=O)C1=NN(c2ccc(Cl)cc2Cl)C(C)(C(=O)OCC)C1` (stereo unspecified), for which the Potency in [1] was 113 µM (active); in test [2] it was 48.6 µM (active). For the same molecule, in test [3], the activity change, positive = activation is -36.6%. In addition, the Potency result in test [4], in test [5], in test [8] and in test [6] was “inactive” throughout.

`CCCC(C)C=O` (stereo unspecified): the Potency result in test [1], in test [2], in test [4], in test [7], in test [5] and in test [8] was “inactive” each time. Further, the Potency entry in test [9], in test [10] and in test [6] was “inactive” in each case. Further, the activity change, positive = activation in test [3] is 4.95%.

Turning to `CCc1cccc(CC)c1`, the Potency result in test [1], in [2], in [4], in [5], in test [8] and in [9] was “inactive” each time. Also, the Potency entry in test [10] and in test [6] was “inactive” throughout. Also, in test [3], the activity change, positive = activation is -2.59%.
